From the supplement of paper PMC10105736
A number with no mark means an inactive call.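 How the source made its calls: active = MAPPIT score above the 99th percentile of random reference set scores in the same batch; inactive = at or below it.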

Legend:
Assay in all cases: MAPPIT interaction score (arbitrary units); higher = stronger binary interaction signal, active = hit call of the paper
CG12768 = conditions: MAPPIT configuration: N-N; pair source set: Curagen_low_conf
CG8281 = conditions: MAPPIT configuration: N-N; pair source set: screen_1
CG12863 = conditions: MAPPIT configuration: N-N; pair source set: Curagen_high_conf
CG12963 = conditions: MAPPIT configuration: N-N; pair source set: Curagen_high_conf
CG13058 = conditions: pair source set: RRS
CG13069 = conditions: pair source set: RRS
DCTN1-p150 = conditions: MAPPIT configuration: N-N; pair source set: Lit-BM-16
ctp = conditions: pair source set: Lit-BM-16
CG1316 = conditions: MAPPIT configuration: N-N; pair source set: Curagen_high_conf
CG13476 = conditions: MAPPIT configuration: N-N; pair source set: Lit-BS-16
CG9795 = conditions: MAPPIT configuration: N-N; pair source set: Curagen_high_conf
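Further: HEK293T cells with Epo stimulation, STAT-responsive firefly luciferase reporter, fold induction versus unstimulated cells divided by the larger fold induction of two negative controls lacking either bait or prey.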

B1: dod (protein)
chain: MPDAEQLPDGWEKRTSRSTGMSYYLNMYTKESQWDQPTEPAKKAGGGSAGGGDAPDEVHCLHLLVKHKGSRRPSSWREANITRTKEEAQLLLEVYRNKIVQQEATFDELARSYSDCSSAKRGGDLGKFGRGQMQAAFEDAAFKLNVNQLSGIVDSDSGLHIILRKA
CG12768
  MAPPIT interaction score: 0.142
CG8281
  MAPPIT interaction score: -0.114

B2: Rab26 (protein)
chain: MASTAVGLGGGEGDPGAGGPPAGSAHPDDASSMSDDVFEDAETTQARIEELRRRPFGDGSYNPPAAPASVSASITTTTTQQQQQHHNPSHHHQSSHHQPSHHHHHHHHSQLSLTGSHHYHDDAIMAPVQRSATGYPGYRPSREAMQMYAYGTDDYDDDYNDGWRSYRYDEVDMHPAPSNAHQQPFDDTVNHKTILLGDSGVGKTSFLVKYNTGEFRLGSFSATVGIALTNKVVVVDGTRVKLQIWDTAGQERFRSVTHAYYRDAHALLLLYDVTNKTTYDNIRAWLGEIREYAQEDVVIVLIGNKADCSGSERQVKREDGERLGREHNVPFMETSAKTGLNVELSFTAVARQLKSRGYEHGDDGKFNVHDFVRDNTKARSVCAQCRNM
CG12863
  MAPPIT interaction score: 1.43

B3: csw (protein)
chain: MSSRRWFHPTISGIEAEKLLQEQGFDGSFLARLSSSNPGAFTLSVRRGNEVTHIKIQNNGDFFDLYGGEKFATLPELVQYYMENGELKEKNGQAIELKQPLICAEPTTERWFHGNLSGKEAEKLILERGKNGSFLVRESQSKPGDFVLSVRTDDKVTHVMIRWQDKKYDVGGGESFGTLSELIDHYKRNPMVETCGTVVHLRQPFNATRITAAGINARVEQLVKGGFWEEFESLQQDSRDTFSRNEGYKQENRLKNRYRNILPYDHTRVKLLDVEHSVAGAEYINANYIRLPTDGDLYNMSSSSESLNSSVPSCPACTAAQTQRNCSNCQLQNKTCVQCAVKSAILPYSNCATCSRKSDSLSKHKRSESSASSSPSSGSGSGPGSSGTSGVSSVNGPGTPTNLTSGTAGCLVGLLKRHSNDSSGAVSISMAEREREREREMFKTYIATQGCLLTQQVNTVTDFWNMVWQENTRVIVMTTKEYERGKEKCARYWPDEGRSEQFGHARIQCVSENSTSDYTLREFLVSWRDQPARRIFHYHFQVWPDHGVPADPGCVLNFLQDVNTRQSHLAQAGEKPGPICVHCSAGIGRTGTFIVIDMILDQIVRNGLDTEIDIQRTIQMVRSQRSGLVQTEAQYKFVYYAVQHYIQTLIARKRAEEQSLQVGREYTNIKYTGEIGNDSQRSPLPPAISSISLVPSKTPLTPTSADLGTGMGLSMGVGMGVGNKHASKQQPPLPVVNCNNNNNGIGNSGCSNGGGSSTTSSSNGSSNGNINALLGGIGLGLGGNMRKSNFYSDSLKQQQQREEQAPAGAGKMQQPAPPLRPRPGILKLLTSPVIFQQNSKTFPKT
CG12963
  MAPPIT interaction score: -0.144

B4: Fdx2 (protein)
chain: MLVINSCRAASRLALRSLNLRSPIATRTFSTGLALKTKDVVNITFVRANGDKIKTSGKVGDSLLDVVVNNNVDLDGFGACEGTLTCSTCHLIFKTSDFEKLPDKPGDEELDMLDLAYELTDTSRLGCQITLSKDMEGLEVHVPSTINDARAA
CG13058; MAPPIT configuration: N-C
  MAPPIT interaction score: 0.365
CG13058; MAPPIT configuration: N-N
  MAPPIT interaction score: 0.0953

B5: sw (protein)
chain: MDRKAELERKKAKLAALREEKDRRRREKEIKDMEEAAGRIGGGAGIDKDQRKDLDEMLSSLGVAPVSEVLSSLSSVNSMTSDNSNTQTPDASLQATVNGQSGGKKQPLNLSVYNVQATNIPPKETLVYTKQTQTTSTGGGNGDVLSCHSSPLSGYMEDWWRPRKAHATDYYDEYNLNPGLEWEDEFTDDEESSLQNLGNGFTSKLPPGYLTHGLPTVKDVAPAITPLEIKKETEVKKEVNELSEEQKQMIILSENFQRFVVRAGRVIERALSENVDIYTDYIGGGDSEEANDERSHARLSLNRVFYDERWSKNRCITSMDWSTHFPELVVGSYHNNEESPNEPDGVVMVWNTKFKKSTPEDVFHCQSAVMSTCFAKFNPNLILGGTYSGQIVLWDNRVQKRTPIQRTPLSAAAHTHPVYCLQMVGTQNAHNVISISSDGKLCSWSLDMLSQPQDTLELQQRQSKAIAITSMAFPANEINSLVMGSEDGYVYSASRHGLRSGVNEVYERHLGPITGISTHYNQLSPDFGHLFLTSSIDWTIKLWSLKDTKPLYSFEDNSDYVMDVAWSPVHPALFAAVDGSGRLDLWNLNQDTEVPTASIVVAGAPALNRVSWTPSGLHVCIGDEAGKLYVYDVAENLAQPSRDEWSRFNTHLSEIKMNQSDEV
CG13069; MAPPIT configuration: N-C
  MAPPIT interaction score: -0.364
CG13069; MAPPIT configuration: N-N
  MAPPIT interaction score: 0.421
DCTN1-p150
  MAPPIT interaction score: 1.87
ctp; MAPPIT configuration: N-C
  MAPPIT interaction score: 1.37
ctp; MAPPIT configuration: N-N
  MAPPIT interaction score: 1.75

B6: poly (protein)
chain: MATSVLLACGLNEQKLPGFVHISEESNVDASFLISCVLGQRLRISNAGTLLVCLQHHYQHYFNAGMRLGYNTNIFQGKTLGVIDVLSDMAGEGLASKWLTNTEGQTLTDQLVEDIRAQVERNYASRNSYTVLIDNLSILFNLGASKLQVQQFCQDLAALGKEREKLTVITKLSNSDIYQLTDNNVAKLGQVRIQVLRLKSGVFREVDGKLLIERVLDEGNYACEETRKEVLYKVNDRNVKVFAPGEIGVKV
CG1316
  MAPPIT interaction score: 0.569

B7: Nin (protein)
chain: MEVSADPYEQKLYQMFRSCETQCGLLDEKSLLKLCSLLELRDQGSALIASLGGSHQLGVSFGQFKEALLNFLGSEFDGNTSSGFIERSLVITDEPLNNTYIESPPESSDREVSPKLVVGTKKYGRRSRPQQGIYELSVTDSDNTDEDQLQQQQNQRSLNGCDELGVQVQRSSSQSDLPGSRRLRSVHTSGSKLKRCASLPARRKMNSNTTGATTSPTAAAKLKQLSIQSQAQHSSSVESLDTVTPQQLETISVHSIMEAWELASIPNTRNLLHVLGFDEEEEVNLQQLTKALEEELRGIDGDHEQSNMLRALAALQATELGNYRLAYRQQHEENLKLRADNKAANQRVALLAVEVDERHASLEDNSKKQVQQLEQRHASMVREITLRMTNDRDHWTSMTGKLEAQLKSLEQEEIRLRTELELVRTENTELESEQQKAHIQITELLEQNIKLNQELAQTSSSIGGTPEHSPLRPRRHSEDKEEEMLQLMEKLAALQMENAQLRDKTDELTIEIESLNVELIRSKTKAKKQEKQEKQEDQESAATATKRRGDSPSKTHLTEESPRLGKQRKCTEGEQSDASNSGDWLALNSELQRSQSQDEELTSLRQRVAELEEELKAAKEGRSLTPESRSKELETSLEQMQRAYEDCEDYWQTKLSEERQLFEKERQIYEDEQHESDKKFTELMEKVREYEEQFSKDGRLSPIDERDMLEQQYSELEAEAAQLRSSSIQMLEEKAQEISSLQSEIEDLRQRLGESVEILTGACELTSESVAQLSAEAGKSPASSPISYLWLQSTIQEPAKSLADSKDEATASAIELLGGSPSHKTASRNNLTTSETSIFSTTPFESSQSGPSPTNSGNSNAYGANPGPAPISKPKRSQSPQQAAASEGEIADCETSSTASGKSFESNSKTSCLSHEKCSSPSALKEELKRLKFFELSLKEQIKDLSLQRDGLVMELQQLQEARPVLEKAYARTTHPTLQQRLNQLELRNRHLQNVIKQQQHYTESLMQQSWRQHQVELNDLHSRIETQGVLLADQTQRLQSADILVKDLYVENSHLTATVQRLEQQRARVNLIHQQQQQQRLVGGGLPGMP
CG13476
  MAPPIT interaction score: 0.125
CG9795
  MAPPIT interaction score: 4.19 (active)
